MT1-MMP txn act: MT1-MMP promoter transcription activation; HT1080 MT1-MMP promoter luciferase reporter, luminescence, overnight; hits give high values; activation factor at 10 µM; 86,000 tested, 0.16% active; AID 750;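 active = activation factor of at least 2 for MT1-MMP transcription at 10 µM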
Measles CPE: protection of cells from measles virus | Measles virus-infected cells, CPE protection, absorbance | protection (pct of control), % at 4 µM | 140,000 tested, 1.5% active; in the data active = protection mostly above about 24%, no sharp cut-off; inactive = mostly below about 26%
Smad3 inh: Smad3 (human) transcription factor binding inhibition | P84022 | TR-FRET Smad3/Dy647-FoxH1 peptide binding, europium anti-His | inhibition, % at 25 µM | 88,000 tested, 0.29% active | AID 630;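 active = compounds that reduce the energy-transfer binding signal between the protein and its labelled peptide by more than half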
Target sequence (P84022 whole entry, looked up): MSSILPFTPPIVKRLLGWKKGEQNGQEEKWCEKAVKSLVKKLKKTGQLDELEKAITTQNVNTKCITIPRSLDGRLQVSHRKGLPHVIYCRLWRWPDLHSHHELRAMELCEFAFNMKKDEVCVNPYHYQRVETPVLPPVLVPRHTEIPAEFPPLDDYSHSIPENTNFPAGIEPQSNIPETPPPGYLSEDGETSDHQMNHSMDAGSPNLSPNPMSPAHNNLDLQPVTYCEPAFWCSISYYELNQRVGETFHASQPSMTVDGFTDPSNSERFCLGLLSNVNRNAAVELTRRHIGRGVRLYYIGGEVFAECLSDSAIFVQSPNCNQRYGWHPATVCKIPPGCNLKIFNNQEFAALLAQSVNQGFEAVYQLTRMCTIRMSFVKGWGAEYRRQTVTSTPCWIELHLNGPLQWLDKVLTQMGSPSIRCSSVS
Of the large screens only hits and unclear results are named; the others gave an inactive call. Sampled rows, rich in hits. Any-hit rate of the full collection: about 1.7%.

Cc1cc2cc(CNC(=O)c3ccc(S(=O)(=O)N4CCCCC4)cc3)ccc2[nH]1	Measles CPE 35 (no result: MT1-MMP txn act)
Cc1cc(NC(=O)c2c(Br)c(C)nn2C)no1	none (no result: MT1-MMP txn act, Smad3 inh)
CS(=O)(=O)N(CC(=O)O)Cc1ccccc1	none (no result: MT1-MMP txn act, Measles CPE)
CCN(CC)S(=O)(=O)c1ccc(NC(=O)COC(=O)CN2C(=O)c3ccccc3C2=O)cc1	none (no result: MT1-MMP txn act, Smad3 inh)
O=C(O)CCSC1=NCCN1	none (no result: MT1-MMP txn act, Measles CPE)
Cc1cc(C)n(-c2ccc(C(=O)OCC(=O)Nc3ccccc3[N+](=O)[O-])cc2)n1	none (no result: MT1-MMP txn act, Smad3 inh)
C[C@@]1(C(NC(=O)c2cccs2)c2ccc(-c3ccccc3)cc2)C[C@H]1C1CCCCC1 (stereo not given in full)	none (no result: Measles CPE, Smad3 inh)
COc1ccc(/C=N/NC(=O)CN2CCSCC2)c(OC)c1	none (no result: MT1-MMP txn act, Smad3 inh)
Cc1ccc(C(=O)CSc2nnnn2C(C)C)c(C)c1	none (no result: MT1-MMP txn act)
COc1cccc(NC(=O)CCC(=O)NCc2ccco2)c1	Measles CPE 86 (no result: MT1-MMP txn act, Smad3 inh)
Cc1ccc(S(=O)(=O)N[C@H](C(=O)O)C(C)C)cc1	none (no result: MT1-MMP txn act, Measles CPE)
CCn1cnc2sc(C(=O)N3CCN(Cc4ccc5c(c4)OCO5)CC3)c(C)c2c1=O	none
c1csc(-c2cnc3ccccc3n2)c1	none
N#CC(C(=O)NCCc1ccccc1)c1nc2ccccc2nc1N1CCCCC1 (stereo not given)	Measles CPE 41
COc1ccccc1-n1c(SCC(=O)c2ccc(O)cc2O)nc2cc([N+](=O)[O-])ccc21	none (no result: MT1-MMP txn act, Smad3 inh)
CNc1sc(C(=O)c2ccccc2F)c(N)c1-c1nc2ccccc2s1	MT1-MMP txn act 2.1
O=S(=O)(O)[C@@H](CO)c1ccccc1 (tested in a mixture with another compound)	none (no result: MT1-MMP txn act, Measles CPE)
O=c1c2ccccc2nnn1CSc1nnc2sc3ccccc3n12	Measles CPE 41 (no result: MT1-MMP txn act)
CCC1CCCCN1S(=O)(=O)c1ccc(S(=O)(=O)N(Cc2cccs2)C2CC2)cc1 (stereo not given)	Measles CPE 42
Cc1ccc(NC(=O)C(Nc2ccccc2)c2ccccc2)cc1 (stereo not given)	none (no result: MT1-MMP txn act, Smad3 inh)
COc1cc(NC(=S)N2CCN(c3ccccn3)CC2)cc(OC)c1	Measles CPE 31 (no result: MT1-MMP txn act, Smad3 inh)
O=C(N/N=C/C1CC2CCC1C2)c1ccc2c(c1)OCO2 (stereo not given)	none (no result: MT1-MMP txn act, Smad3 inh)
COc1ccc(NC(=S)N2CCN(c3ccccn3)CC2)cc1OC	none (no result: MT1-MMP txn act, Smad3 inh)
NC(=O)CS(=O)C[C@H](N)C(=O)O (stereo not given in full)	none (no result: MT1-MMP txn act, Measles CPE)
Oc1ccc(N=Nc2c(O)ccc3ccccc23)cc1	none (no result: MT1-MMP txn act, Smad3 inh)
C#CCCCC(=O)Nc1ccccc1	none (no result: Measles CPE, Smad3 inh)
O=C(CSc1nnc(CNC(=O)c2cccs2)o1)Nc1ccc2c(c1)OCO2	none (no result: MT1-MMP txn act)
COc1ccc(NC(=O)CSc2nc3ccccc3n2-c2ccccc2)c([N+](=O)[O-])c1	none (no result: MT1-MMP txn act, Smad3 inh)
CCOC(=O)c1c(C2CC2)csc1NC(=O)COC(=O)c1ccc[n+]([O-])c1	none (no result: MT1-MMP txn act, Smad3 inh)
COc1cccc(-c2nc(CS(=O)(=O)CC(=O)NCCCOC(C)C)c(C)o2)c1	Measles CPE 41
CCOC(=O)CSc1cc(CS(=O)(=O)c2ccccc2)nc(-c2ccccc2)n1	none (no result: MT1-MMP txn act, Smad3 inh)
COc1ccccc1OCCNC(=O)c1cc(F)c(F)cc1Cl	none (no result: MT1-MMP txn act, Smad3 inh)
CSC1(SC2=NCCN2)SC2(NCCN2)S1	Smad3 inh 81 (no result: MT1-MMP txn act, Measles CPE)
COc1c2c(nc3ccccc13)OC(C(C)(O)COC(C)=O)C2 (stereo not given)	Measles CPE 32
CC(=O)Nc1cc(ON=C(C)C)cc([N+](=O)[O-])c1	Measles CPE 47 (no result: MT1-MMP txn act, Smad3 inh)
Cc1ccc(OCc2nc(-c3ccc(Cl)cc3)n[nH]2)cc1	Measles CPE 33
C#CCn1c(S(=O)(=O)Cc2ccc(F)cc2)nc(-c2ccccc2)c1-c1ccccc1	Measles CPE 52 (no result: MT1-MMP txn act, Smad3 inh)
Cc1cc(C)n(-c2ccc(C(=O)OCC(=O)Nc3ccc([N+](=O)[O-])cc3)cc2)n1	Measles CPE 44 (no result: MT1-MMP txn act, Smad3 inh)
Cn1c(=O)c2[nH]c([C@@H]3CC(=O)C[C@H](c4nc5c([nH]4)c(=O)n(C)c(=O)n5C)N3)nc2n(C)c1=O	none (no result: MT1-MMP txn act, Measles CPE)
CCCCNC(=O)C(c1ccc(OCC(=O)OC)c(C(=O)OC)c1)N(CCc1ccccn1)C(=O)CCCCCN1C(=O)NC(c2ccc(-c3ccccc3)cc2)C(C(=O)OCc2ccccc2)=C1C (stereo not given)	none (no result: Measles CPE, Smad3 inh)
COc1ccc(C(=O)c2oc3ccccc3c2N)cc1	MT1-MMP txn act 2.3
CCC(=O)Nc1nc2ccc(S(C)(=O)=O)cc2s1	Measles CPE 52
Cc1cccc(CSC2=CS(=O)(=O)c3ccccc3N2)c1	Measles CPE 42 (no result: MT1-MMP txn act, Smad3 inh)
Cc1cn(CC[C@H](N)C(=O)O)c(=O)[nH]c1=O	none (no result: MT1-MMP txn act, Measles CPE)
Nc1nc(N)nc(CCCc2nc(N)nc(N)n2)n1	none (no result: MT1-MMP txn act, Measles CPE)
CCOC(=O)Cn1c(S(=O)(=O)Cc2ccc(F)cc2)nc(-c2ccccc2)c1-c1ccccc1	Measles CPE 52 (no result: MT1-MMP txn act, Smad3 inh)
CCCCn1c(=O)c(CCC(=O)OCC(=O)Nc2ccc(F)c(Cl)c2)nc2ccccc21	none (no result: MT1-MMP txn act, Smad3 inh)
CCC1CCCCN1S(=O)(=O)c1ccc(S(=O)(=O)N(Cc2ccccn2)CC2CCCO2)cc1 (stereo not given)	none (no result: MT1-MMP txn act, Smad3 inh)
O=c1[nH][nH]c(=S)c(=O)[nH]1	Smad3 inh 52 (no result: MT1-MMP txn act, Measles CPE)
CCOC(=O)C(C)c1nc2ccccc2[nH]c1=O (stereo not given)	Measles CPE 25
C[C@H]1[C@H](C)OC(=O)C[C@H](O)C[C@H](O)C[C@H](O)CC[C@H](O)[C@H](O)CC(=O)C[C@H](O)[C@H](C(=O)O)[C@H](O)C[C@H](O[C@H]2O[C@@H](C)[C@H](O)[C@@H](N)[C@@H]2O)C=CC=CC=CC=CCCC=CC=C[C@@](C)(O)[C@H]1O	none (no result: MT1-MMP txn act, Measles CPE)
CCc1c2c(nc3ccc(OC)cc13)OC(CC)C2 (stereo not given)	none (no result: Measles CPE, Smad3 inh)
COC(=O)C1(CC(C)C)C=C2C(=C(C(C)C)C(=O)C2C)CN1 (stereo not given)	none (no result: Measles CPE, Smad3 inh)
CC(C)c1ccccc1NC(=O)Cn1c(-c2ccccc2Cl)nc2ccccc21	none (no result: MT1-MMP txn act, Smad3 inh)
COc1c2c(nc3occc13)C(CCC(C)(C)O)(OC)C(O)CC2 (stereo not given)	Measles CPE 76
CCOC(=O)c1ccc(Nc2nc(-c3cccnc3)nc3ccccc23)cc1	none (no result: MT1-MMP txn act, Smad3 inh)
CCCNC(=O)c1ccc(-c2nc3ccccc3s2)s1	none
